Data from PMC6753376.

USO1, O60763, sequence (O60763 whole entry): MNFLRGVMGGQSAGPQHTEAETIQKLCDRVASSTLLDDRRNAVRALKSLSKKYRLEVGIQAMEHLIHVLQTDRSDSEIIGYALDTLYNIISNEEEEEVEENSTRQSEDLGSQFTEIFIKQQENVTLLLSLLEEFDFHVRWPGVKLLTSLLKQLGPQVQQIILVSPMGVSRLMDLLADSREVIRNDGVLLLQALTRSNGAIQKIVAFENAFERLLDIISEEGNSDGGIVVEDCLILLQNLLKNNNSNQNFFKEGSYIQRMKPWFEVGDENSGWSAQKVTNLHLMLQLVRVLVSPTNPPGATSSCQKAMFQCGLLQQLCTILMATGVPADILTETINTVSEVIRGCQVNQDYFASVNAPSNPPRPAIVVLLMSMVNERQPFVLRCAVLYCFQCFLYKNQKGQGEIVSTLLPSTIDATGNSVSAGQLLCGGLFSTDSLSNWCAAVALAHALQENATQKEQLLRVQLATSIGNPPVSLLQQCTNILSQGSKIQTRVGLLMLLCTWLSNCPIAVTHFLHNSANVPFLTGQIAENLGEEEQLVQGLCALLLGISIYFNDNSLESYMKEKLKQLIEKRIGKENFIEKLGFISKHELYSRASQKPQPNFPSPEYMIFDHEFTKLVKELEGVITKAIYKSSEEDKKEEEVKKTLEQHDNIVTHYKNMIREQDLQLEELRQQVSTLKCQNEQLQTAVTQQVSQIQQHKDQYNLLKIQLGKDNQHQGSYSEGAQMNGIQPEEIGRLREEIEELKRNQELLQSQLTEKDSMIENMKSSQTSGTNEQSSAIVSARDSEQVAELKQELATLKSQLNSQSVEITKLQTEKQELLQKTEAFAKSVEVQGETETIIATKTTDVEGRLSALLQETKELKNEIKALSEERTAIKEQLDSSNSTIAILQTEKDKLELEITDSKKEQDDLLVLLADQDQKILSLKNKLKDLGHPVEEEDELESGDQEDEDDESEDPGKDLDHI
CCT5, P48643, sequence (P48643 whole entry): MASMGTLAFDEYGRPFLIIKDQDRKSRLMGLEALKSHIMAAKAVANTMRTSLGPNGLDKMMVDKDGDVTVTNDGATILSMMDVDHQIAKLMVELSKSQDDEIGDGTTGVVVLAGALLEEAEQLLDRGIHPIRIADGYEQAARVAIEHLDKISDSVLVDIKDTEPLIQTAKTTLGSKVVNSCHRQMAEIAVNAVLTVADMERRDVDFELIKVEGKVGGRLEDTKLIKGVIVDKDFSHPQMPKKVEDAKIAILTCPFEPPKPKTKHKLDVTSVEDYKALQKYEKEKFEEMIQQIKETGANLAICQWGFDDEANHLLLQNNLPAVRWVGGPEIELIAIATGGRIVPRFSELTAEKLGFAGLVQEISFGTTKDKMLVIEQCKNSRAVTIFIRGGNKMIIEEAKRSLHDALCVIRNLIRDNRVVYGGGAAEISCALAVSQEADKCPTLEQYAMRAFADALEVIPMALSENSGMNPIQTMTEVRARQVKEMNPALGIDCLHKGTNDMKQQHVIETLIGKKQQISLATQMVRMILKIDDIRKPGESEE
CCT8, P50990, sequence (P50990 whole entry): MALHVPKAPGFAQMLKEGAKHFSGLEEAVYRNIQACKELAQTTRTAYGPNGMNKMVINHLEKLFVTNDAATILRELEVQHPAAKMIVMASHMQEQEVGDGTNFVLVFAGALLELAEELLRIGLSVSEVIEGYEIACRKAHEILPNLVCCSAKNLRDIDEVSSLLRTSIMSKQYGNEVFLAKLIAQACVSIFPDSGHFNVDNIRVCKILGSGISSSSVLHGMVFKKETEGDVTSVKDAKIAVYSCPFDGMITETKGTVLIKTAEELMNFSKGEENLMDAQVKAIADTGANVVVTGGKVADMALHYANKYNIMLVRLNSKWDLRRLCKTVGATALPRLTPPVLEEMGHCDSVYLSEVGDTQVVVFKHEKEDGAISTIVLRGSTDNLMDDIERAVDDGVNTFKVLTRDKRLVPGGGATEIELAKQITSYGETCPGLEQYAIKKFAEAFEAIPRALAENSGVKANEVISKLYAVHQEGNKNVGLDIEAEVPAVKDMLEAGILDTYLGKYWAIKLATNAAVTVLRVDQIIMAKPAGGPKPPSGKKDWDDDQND

Each substance was assayed against CCT7 (UniProt Q99832) (assay: cross-linking mass spectrometry). Conditions: lysate.
CCT7, sequence (Q99832 whole entry): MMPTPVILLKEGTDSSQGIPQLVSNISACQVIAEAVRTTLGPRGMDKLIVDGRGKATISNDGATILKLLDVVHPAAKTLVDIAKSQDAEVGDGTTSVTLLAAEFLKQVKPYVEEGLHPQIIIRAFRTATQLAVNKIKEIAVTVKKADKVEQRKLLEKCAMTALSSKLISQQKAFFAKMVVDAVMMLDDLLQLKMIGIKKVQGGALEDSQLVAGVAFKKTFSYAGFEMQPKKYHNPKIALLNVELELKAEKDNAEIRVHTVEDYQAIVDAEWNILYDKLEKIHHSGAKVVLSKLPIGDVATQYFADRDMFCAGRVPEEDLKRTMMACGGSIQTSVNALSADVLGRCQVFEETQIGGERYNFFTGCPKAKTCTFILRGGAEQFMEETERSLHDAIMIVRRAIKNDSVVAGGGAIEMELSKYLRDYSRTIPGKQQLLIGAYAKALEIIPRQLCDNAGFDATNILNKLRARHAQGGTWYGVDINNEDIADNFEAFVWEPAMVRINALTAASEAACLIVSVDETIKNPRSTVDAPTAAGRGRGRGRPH
For CCT8, P50990, the cross-linked residues was “K270 - K236”.
CCT5, P48643 was tested, and the cross-linked residues was “K89 - K55”.
With USO1, O60763 the cross-linked residues was “S164 - S329”.
